A selection: hits, their analogues and other compounds. The true share with any hit is near 10%.
bCat KO growth: beta-catenin-lacking colon tumor cell growth suppression. HCT116 beta-catenin knockout viability, CellTiter-Glo, 60 h; hits give low values. viability, % at 10 µM. actives 1.5% (n = 140,000). AID 818;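 active = viability at or under a set limit, the compound median less 4 SD, cut at about 6% in these data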;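 also: 0% = Hyamine 1622 control at 20 µM and 100% = untreated cell control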
p97 ATPase inh: inhibitors of human p97 ATPase. recombinant p97 ATPase, Kinase-Glo ATP luminescence, 3 h. inhibition, % at 8 µM. actives 0.42% (n = 220,000). AID 1481; in the data active = inhibition above about 15%;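 also: 0% = DMSO vehicle and 100% = wells lacking enzyme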
Target sequence (P55072 whole entry, looked up): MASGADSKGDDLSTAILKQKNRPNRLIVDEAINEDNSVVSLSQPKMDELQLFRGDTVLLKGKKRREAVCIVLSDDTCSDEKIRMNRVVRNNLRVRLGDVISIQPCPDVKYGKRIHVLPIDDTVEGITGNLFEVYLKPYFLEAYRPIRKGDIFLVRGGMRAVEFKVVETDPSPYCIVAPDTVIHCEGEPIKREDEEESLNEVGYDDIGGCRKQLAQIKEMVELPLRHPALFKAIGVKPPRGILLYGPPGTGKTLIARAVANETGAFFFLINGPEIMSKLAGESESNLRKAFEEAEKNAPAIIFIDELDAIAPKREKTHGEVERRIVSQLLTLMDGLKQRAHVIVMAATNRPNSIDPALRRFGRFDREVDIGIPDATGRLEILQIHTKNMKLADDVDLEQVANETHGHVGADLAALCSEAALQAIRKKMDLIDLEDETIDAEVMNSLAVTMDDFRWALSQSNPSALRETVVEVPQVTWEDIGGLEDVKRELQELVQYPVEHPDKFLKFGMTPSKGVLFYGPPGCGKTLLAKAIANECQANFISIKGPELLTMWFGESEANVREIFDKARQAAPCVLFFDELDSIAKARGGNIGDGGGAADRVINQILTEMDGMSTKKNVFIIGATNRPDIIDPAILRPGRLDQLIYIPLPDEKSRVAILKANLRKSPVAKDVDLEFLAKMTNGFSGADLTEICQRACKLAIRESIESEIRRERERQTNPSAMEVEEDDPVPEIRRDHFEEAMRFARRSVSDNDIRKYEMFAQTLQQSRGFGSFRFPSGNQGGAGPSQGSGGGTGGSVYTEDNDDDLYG
ROMK mod: modulates human ROMK potassium channel activity; P48048; Tet-inducible ROMK, thallium flux fluorescence; actives lie on both sides; B-score at 10 µM; actives 2% (n = 130,000);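 active = signal ratio slope over the read window, or its plate-corrected B-score, at least 3 SD from the plate mean, either direction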;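 also: B-score of the F/F0 ratio slope over 7 to 12 s after thallium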
L major viab: inhibitors of Leishmania major promastigote growth; Leishmania major promastigotes, resazurin fluorescence viability; inhibition, % at 10 µM; actives 9% (n = 200,000); in the data active = inhibition above about 50%;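 also: promastigotes grown with compound for 44 hours at 28 °C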
INS promoter inh: TRM-6 insulin promoter activity inhibition | actives 0.9% (n = 130,000) | inhibition, % at 2 µM | TRM-6 cells (human fetal islet line), insulin promoter-eGFP reporter, imaging; reporter expression induced with tamoxifen;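 active = inhibition above the mean plus 3 SD, with well images judged a real hit on visual review, cut at about 60% in these data, passing the limit was not always enough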
PTEN del growth: growth suppressors of cells with PTEN tumor suppressor deletion | HCT116 PTEN-null viability, CellTiter-Glo, 60 h; hits give low values | viability, % at 10 µM | actives 1.2% (n = 140,000) | AID 827;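 active = viability at or below a set limit, 4 SD under the median of all tested compounds, cut at about 3.7% in these data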;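 also: PTEN knockout HCT116 line with beta catenin targeted HCT116 as companion control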
L major 1uM: inhibitors of Leishmania major promastigote growth, repeat at 1 uM; shares compounds with L major viab; L. major promastigote growth, resazurin fluorescence, 48 h; inhibition, % at 1 µM; actives 13% (n = 1,100);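 active = inhibition above about 50% in both repeat tests, limit read from the data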
The depositor's hits bear a star; ? = inconclusive; · = no result shown.

SMILES | bCat KO growth | p97 ATPase inh | ROMK mod | L major viab | INS promoter inh | PTEN del growth | L major 1uM
CCCOP(=O)(OCCC)c1c([N+](=O)[O-])cc(C(F)(F)F)cc1[N+](=O)[O-] | 8 | 0 | 1.3 | 54* | -9 | 10 | 1
CC(C)(C)c1ccc(OCCNC(=O)c2ncn[nH]2)cc1 | 91 | -2 | -1.8 | 70* | 9 | 83 | -7
CN(Cc1cnn(C)c1)C(=O)C1CCCCC1C(=O)O (centres undefined) | 92 | -4 | 0.69 | 54* | -272 | 91 | -12
CCCc1ccc(OC(=O)c2ccc(O)cc2Cl)cc1 | · | -8 | 0.098 | 5 | -50 | · | ·
CNc1nc(N)c([N+](=O)[O-])c(Nc2cccc(Cl)c2)n1 | · | -1 | · | · | · | · | ·
CC(C)Cn1c(N)c(C(=O)CSc2ccccc2)c(=O)n(C)c1=O | 58 | 0 | -1.4 | 51* | -12 | 59 | -5
COc1ccc(C2NCCn3cccc32)cc1 (centres undefined) | 93 | 5 | -0.92 | 96* | -129 | 95 | -20
CC(C)(C)C(=O)/C=c1\[nH]c(=O)/c(=C\c2ccc(F)cc2)s1 | 39 | -2 | -0.2 | 73* | -25 | 38 | -4
COc1cc2c3nnc(-c4ccc(F)cc4)c-3cn(Cc3ccc(F)cc3)c2cc1OC | 0.7* | 4 | · | 97* | · | 0.8* | -17
COc1ccc(OC)c(C(=O)/C=C/c2ccccc2C(F)(F)F)c1 | 4.2* | -7 | · | 75* | 16 | 5 | -9
Cc1ccc2cccc(Oc3ncnc4sc(C)c(C)c34)c2n1 | 95 | -3 | · | 90* | 10 | 85 | -8
O=C(O)Cc1cn(-c2ccccc2)nc1-c1ccccc1 | · | 2 | 0.42 | -9 | · | · | ·
O=C(OCc1ccccc1)C1=NNC2C(=O)N(Cc3ccccc3)C(=O)C12 (centres undefined) | · | -3 | -0.059 | -5 | · | · | ·
CCCc1n[nH]c2c1/C(=N/O)CC(c1ccccc1)C2 (centres undefined) | 59 | 1 | 0.064 | 81* | -100 | 55 | 59*
CCOC(=O)CSc1nc2c(sc3ccc([N+](=O)[O-])cc32)c(=O)n1Cc1ccco1 | 76 | 5 | · | 6 | 9 | 74 | ·
Cc1ccc2[nH]c(=O)cc(C(=O)OC(C)C)c2c1 | · | 4 | · | 4 | · | · | ·
Cc1ccc(-c2cc3cccc[n+]3cc2-c2ccc(C)cc2)cc1 | 3.2* | -6 | · | 100* | 13 | 6 | 91*
CCc1ccc(N(C(=O)c2csnn2)C(C(=O)NC(C)(C)CC)c2cccnc2)cc1 (centres undefined) | · | 0 | 0.23 | 6 | · | · | ·
COc1ccc2c(c1)C(=O)[C@@H](O)[C@H](c1ccc(OC)c(Br)c1)O2 | 11 | 1 | 0.6 | 98* | -5 | 11 | -58
CC(=O)Nc1ccc(OS(=O)(=O)c2cc(Cl)ccc2C)cc1 | · | 3 | 0.14 | 1 | -39 | · | ·
CCCN1CCN(C(=O)Cn2cccc2C(=O)c2ccccc2)CC1 | 80 | 6 | · | 3 | -17 | 92 | ·
CN(C)c1nc(-c2ccccn2)nnc1-c1ccccc1 | 13 | 1 | -1.3 | 100* | -4 | 14 | 74*
COc1cc(CNCc2cccs2)ccc1OCc1ccccc1 | 74 | 0 | · | 99* | · | 77 | 92*
CCN1CCCC1CN=Cc1c(O)n(-c2ccccc2)c(=O)c2ccccc12 (centres undefined) | 101 | 2 | · | 55* | -82 | 95 | 3
CCOC(=O)C1=C(C)N=C2SC(C(=O)OC)=CC(=O)N2C1c1cc(OC)c(OC)c(OC)c1 (centres undefined) | 86 | 3 | · | -6 | · | 93 | ·
SMILES | bCat KO growth | p97 ATPase inh | ROMK mod | L major viab | INS promoter inh | PTEN del growth | L major 1uM
Cc1ccc(NC(=O)Nc2sc(=S)n(C)c2C)cc1 | 95 | 4 | -0.14 | 59* | 16 | 98 | -17
O=C(NCCNc1ccc(Cl)cc1[N+](=O)[O-])c1cccnc1 | · | 1 | 1.1 | 10 | · | · | ·
CCC(=O)Nc1nc2cc(OC)ccc2s1 | 95 | 8 | · | 12 | -10 | 95 | ·
CCc1nnc(NC(=O)CCC(=O)NC2CCCc3ccccc32)s1 (centres undefined) | 90 | 5 | 0.0026 | 48 | -10 | 97 | ·
On1onc2c3cc(-c4ccccc4)nc3ccc21 | 1.8* | 4 | · | 100* | -127 | 1.2* | -22
CC(=O)N1CCN(C2=Nc3cccc4cccc2c34)CC1 | 97 | 4 | · | -2 | -33 | 106 | ·
Cc1ccc(O)c(-c2cc(-c3ccccc3C)[nH]n2)c1 | 14 | -4 | -0.24 | 55* | ? | 20 | 20
COC(=O)c1ccc(CSc2nnnn2Cc2ccccc2)cc1 | 88 | -2 | -0.28 | 97* | -37 | 96 | -15
CCCCC(CC)C(=O)NCC(C)NC(=O)C(CC)CCCC (centres undefined) | 78 | -3 | · | 61* | -66 | 76 | -9
CC1=CC2(O)OCCN(CCO)C2=CC1=O (centres undefined) | 94 | 11 | · | 99* | 4 | 96 | -10
OCCC1CN(Cc2cccc(C(F)(F)F)c2)CCN1Cc1ccccc1 (centres undefined) | · | 0 | -1.9 | 80* | · | · | ?
CNC(=S)N/N=C1\CC(c2ccccc2)Oc2ccccc21 (centres undefined) | · | 0 | -0.73 | 11 | 11 | · | ·
N/C(=N\NS(=O)(=O)c1ccccc1C(F)(F)F)c1ccccn1 | · | 8 | · | · | · | · | ·
Cc1nn(Cc2n[nH]c(=S)n2Cc2ccccc2)c(C)c1Cl | 83 | 4 | · | 90* | -13 | 93 | -11
CCN(CC)S(=O)(=O)c1ccc2c(c1)N(CC(=O)NCc1ccccn1)C(=O)CO2 | · | -4 | 0.92 | · | · | · | ·
Cc1nnc(N2CCCCC2)c2ccccc12 | 91 | 4 | · | 53* | 21 | 115 | 2
S=C(Cc1cccnc1)N1CCOCC1 | 89 | 3 | 0.9 | 42 | 21 | 93 | ·
O=C(CN1CCCCC1)N1CCCc2c1c(=O)oc1ccc(OCc3ccccc3)cc21 | 33 | -3 | -0.46 | 67* | -3 | 13 | -2
CC(=O)c1c(-c2ccc(C)cc2)nc2c3ccccc3ccn12 | · | -2 | -0.59 | 59* | · | · | 43
CCOC(=O)c1sc(=S)sc1SCc1cccc(C(F)(F)F)c1 | 101 | 0 | 0.78 | 61* | -24 | 92 | -11
Cc1cccc2sc(N(CCCN(C)C)C(=O)CN3C(=O)c4ccccc4C3=O)nc12 | · | -1 | 0.0026 | 5 | 11 | · | ·
C=CCc1cc(OC)ccc1OCC(O)CN1CCN(c2ccc(OC)cc2)CC1 (centres undefined) | 62 | -9 | -0.2 | 16 | 0 | 72 | ·
CCOc1cc(/C=N/NC(=O)CSc2nncn2C)ccc1OCc1ccccc1 | 98 | -2 | -0.18 | -1 | 3 | 101 | ·
CCCCOc1ccc(C(=O)NC)cc1 | 100 | -1 | 1.3 | -5 | 54 | 99 | ·
Cc1ccc(-c2csc3ncnc(Sc4nnc(CN5CCCCCC5=O)o4)c23)cc1 | 1.9* | 3 | · | 99* | · | 1.7* | 4
CC12CCC(C(=O)N(CCCN3CCN(Cc4ccccc4)CC3)C1=O)C2(C)C (centres undefined) | · | 0 | -0.017 | 95* | 23 | · | 68*
O=C(Cn1ccc([N+](=O)[O-])n1)Nc1nccs1 | 101 | -2 | -0.35 | 77* | 9 | 99 | -7
